# “And” between values parts separate entries of the source, which are not always exact repeats. Identical values can stand only once. The source made the active and inactive calls. Calls follow the shape of the dose curve; as a rule, active = well fitted activation curve with a large enough effect; inconclusive = small, poorly fitted or top-dose-only effect, or effect the other way; inactive = flat fitted curve, though single readings scatter.
# Test: Cellular Toxicity (caspase-3) Renal Proximal Tubule (AID 667);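 also: cells exposed to compound for 16 hours at 37 °C before detection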
# Details: renal proximal tubule cells, at 91.7 µM (top of the series)
# Text: NIH Chemical Genomics Center [NCGC]
# NIH Molecular Libraries Screening Centers Network [MLSCN]
# National Institutes of Environmental Health Sciences [NIEHS]
# National Toxicology Program [NTP]
# We have developed a 1536-well cell-based assay for quantitative high throughput screening (qHTS) against a number of cell lines to determine in vitro caspase 3/7 activity of small molecules. This particular assay uses the primary kidney proximal tubule cells freshly isolated from rat.
# NCGC Assay Protocol Summary:
# The Caspase-Glo 3/7 assay (Promega) is a homogeneous method to measure caspase-3 and caspase-7 activities in cultured cells. The quantitation of caspase 3/7 activity is based on the cleavage of a peptide-aminoluciferin substrate. After caspase cleaves the substrate the free aminoluciferin is liberated and serves as the substrate of luciferase, which generates the light. The luminescent signal is proportional to the amount of caspase 3/7 activity present.
# Using the Caspase-Glo 3/7 assay, the amount of caspase 3/7 activity was measured in the rat kidney proximal tubule cells with complete culture medium following compound treatment for 16 hours. The assay was performed in opaque white 1536-well plates. In the screen, staurosporine and doxorubicin were used as positive controls. Library compounds were measured for their ability to cause the activation of caspase 3/7 in the cell line, as reflected by an increase in luminescence signal, in a concentration-dependent manner. Data were normalized to the controls for basal activity (DMSO only) and 100% stimulation (10 uM staurosporine). AC50 values were determined from concentration-response data modeled with the standard Hill equation.
# qHTS protocol for caspase 3/7 assay in rat kidney proximal tubule cells
# [Step] [Parameter] [Value] [Description]
# 1. Reagent; 5 uL; 1000 rat kidney proximal tubule cells/well
# 2. Time; 5 hr; 37 °C incubation
# 4. Controls; 23 nL; doxorubicin 7 pM to 100 uM & staurosporine 1.4 pM to 20 uM
# 5. Time; 16 hr; 37 °C incubation
# 6. Reagent; 5 uL; Caspase-Glo 3/7 reagent
# 7. Time; 1 hr; Room Temperature
# 8. Detection; Luminescence; Viewlux plate reader
# Keywords: caspase 3/7, apoptosis, rat kidney proximal tubule cells, luminescence, NTPHTS, NTPHTS_NCGC, NIEHS, EPA, DSSTox, MLSMR, MLSCN, NIH Roadmap, qHTS, NCGC
row,SMILES,caspase-3 activation
1,Cc1ccccc1N,-5.94% (inactive)
2,O=C(O)COc1ccc(Cl)cc1Cl,4.86% (inactive)

# Same assay, conditions: renal proximal tubule cells, at 91.7 µM (top of the series), primary cells freshly taken from rat, solvent-only wells 0%, staurosporine 100%
row,SMILES,caspase-3 activation
1,Cc1ccccc1N,22.1% (inactive)
2,O=C(O)COc1ccc(Cl)cc1Cl,3.32% (inactive)

# Same assay, conditions: renal proximal tubule cells; at 91.7 µM (top of the series), primary cells freshly taken from rat, solvent-only wells 0%, staurosporine 100% unless noted
row,SMILES,caspase-3 activation
1,COC(=O)NC(=S)Nc1ccccc1NC(=S)NC(=O)OC,-3.02% (inactive)
2,COc1ccc(N)cc1,4.4% (inactive) and -11% (inactive)
3,C[N+](C)(C)Cc1ccccc1,4.55% [at 91.7 µM] (inactive)
4,ClC1=C(Cl)C2(Cl)C3C4C=CC(C4)C3C1(Cl)C2(Cl)Cl (stereo not given),-0.505% [at 91.7 µM] (inactive)
5,O=C(Cl)C(Cl)(Cl)Cl,-1.87% (inactive)
6,CC(C)(C)OOC(C)(C)C,11.1% (inactive)
7,ClC1=C(Cl)C2(Cl)C3C4CC(C5OC45)C3C1(Cl)C2(Cl)Cl (stereo not given),-4.43% [at 91.7 µM] (inactive)
8,NC(=S)Nc1ccccc1,12.5% [at 91.7 µM] (inactive) and -6.92% [at 91.7 µM] (inactive)
9,OCC1CO1 (stereo not given),0.454% (inactive)
10,ClC(Cl)=C(Cl)Cl,1.99% (inactive) and -8.12% (inactive)
11,ClC(Cl)=C(c1ccc(Cl)cc1)c1ccc(Cl)cc1,-10.4% [at 91.7 µM] (inactive) and -6.37% [at 91.7 µM] (inactive)
12,C=CCc1ccc(OC)cc1,1.25% [at 91.7 µM] (inactive)
13,CCCCOC(=O)c1ccccc1C(=O)OCCCC,-0.0975% [at 91.7 µM] (inactive)
14,c1ccc(OP(Oc2ccccc2)Oc2ccccc2)cc1,1.22% (inactive)
15,CCSC(=O)Cl,8.48% (inactive)
16,CCCCCCCCCc1ccc(O)cc1,172% (active)
17,O=C1C(Cl)=C(Cl)C(=O)C(Cl)=C1Cl,-16.1% (inactive)
18,C=CC(=C)C,-6.39% (inactive)

row,SMILES,caspase-3 activation
1,C=CCOC(C)=O,-7.63% (inactive)
2,Nc1c(Cl)c(Cl)nc(C(=O)O)c1Cl,-0.472% (inactive)
3,CC(C)(c1ccccc1)c1ccc(O)cc1,4.59% (inactive)
4,Clc1ccc2ccccc2c1,7.88% (inactive)
5,O=S1OCC2C(CO1)C1(Cl)C(Cl)=C(Cl)C2(Cl)C1(Cl)Cl (stereo not given),8.37% [at 91.7 µM] (inactive)
6,CCN(CC)c1ccccc1,2.98% (inactive)
7,CC(=O)[O-].CC(=O)[O-].O.O.O.[Pb+2],-9.48% (inactive) and -1.66% (inactive)
8,CNC(=O)O/N=C/C(C)(C)SC,-0.514% [at 91.7 µM] (inactive)
9,ClC(Cl)(Cl)c1ccccc1,-4.62% (inactive) and -2.75% (inactive)
10,Oc1ccc(Cl)cc1Cl,-2.5% (inactive)
11,OCC(Br)CBr (stereo not given),0.653% (inactive)
12,C[C@]12CC[C@H]3[C@@H](CCC4=CC(=O)CC[C@@]43C)[C@@H]1CC[C@@H]2O,-4.12% [at 91.7 µM] (inactive)
13,Cc1ccc(O)c(C)c1,-3.58% [at 91.7 µM] (inactive)
14,BrCCBr,-15.1% (inactive)
15,O=NN(CCO)CCO,4.45% (inactive)
16,Nc1ccccc1Cl,2.73% (inactive)
17,O=NN(c1ccccc1)c1ccccc1,1.42% (inactive)
18,C=CC(N)=O,6.41% (inactive) and -1% (inactive)

# Source: PubChem BioAssay (NCATS)
